# Shown are actives, neighbours in structure and some others; about 1.8% of the full set was active somewhere.
# MsrA act = bovine methionine sulfoxide reductase A activation; activation, % at 10.6 µM; hit rate 0.3% among 360,000; AID 602163; purified bovine MsrA, absorbance read-out; in the data active = activation above about 7.5%;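 note: 0% = vehicle and 100% = reference activator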
# m5-HT2A agonist = agonists of mouse serotonin 5-HT2A receptor (HTR2A) | P35363 | CHO-K1 mHTR2A beta-arrestin complementation, luminescence; percent of 30 µM serotonin response | activation, % at 7.6 µM | hit rate 0.66% among 360,000 | AID 624169;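 active = activation above a run cutoff, the mean activation of all tested compounds plus 3 SD, cut at about 14% in these data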;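 note: 0% = plate median of compound wells and 100% = 30 µM serotonin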
# Target sequence (P35363 whole entry, looked up): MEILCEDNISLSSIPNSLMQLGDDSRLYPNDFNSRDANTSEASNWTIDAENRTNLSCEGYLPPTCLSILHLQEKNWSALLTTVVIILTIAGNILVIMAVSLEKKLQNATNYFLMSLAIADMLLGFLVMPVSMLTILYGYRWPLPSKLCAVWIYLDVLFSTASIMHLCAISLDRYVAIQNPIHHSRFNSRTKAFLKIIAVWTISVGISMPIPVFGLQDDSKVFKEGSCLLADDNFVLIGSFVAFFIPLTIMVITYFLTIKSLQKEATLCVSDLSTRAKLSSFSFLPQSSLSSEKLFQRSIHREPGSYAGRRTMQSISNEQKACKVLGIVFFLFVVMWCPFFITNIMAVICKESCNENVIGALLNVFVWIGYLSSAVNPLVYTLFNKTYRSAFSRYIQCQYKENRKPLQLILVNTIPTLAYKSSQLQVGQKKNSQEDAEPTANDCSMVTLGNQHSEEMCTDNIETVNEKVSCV
# NPR2 activator = GC-B (human) receptor activation; hit rate 0.11% among 370,000; activation, % at 10 µM; HEK293-GC-B cells, CNP EC30, cGMP TR-FRET; 0% at EC30 CNP, 100% saturating CNP; P20594;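 active = activation at 10 µM reaching about 35% in either raw or pattern-adjusted values, limit read from the data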
# MsrA inh = inhibitors of bovine MsrA; inhibition, % at 15.5 µM; purified bovine MsrA, absorbance read-out; hit rate 0.75% among 360,000;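 note: 0% = vehicle wells with enzyme and 100% = reference inhibitor wells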
# GC-A act = GC-A (human) enzyme activation. hit rate 0.14% among 370,000. HEK293 GC-A cells, cGMP TR-FRET, EC30 ANP; 0% at EC30 ANP, 100% saturating ANP. activation, % at 10 µM. P16066; in the data active = activation above about 40%
# MsrA conf = bovine MsrA inhibition, confirmed; shares compounds with MsrA inh; purified bovine MsrA, absorbance read-out; inhibition, % at 15.5 µM; hit rate 41% among 2,300; AID 651822;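 note: coupled to thioredoxin reductase with NADPH and selenocystamine and DMSO as substrate; 0% = vehicle only and 100% = full effect of reference inhibitor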
# An asterisk follows results filed as active; . = no result shown. Cut-off read from the data, not from the text of the source, unless noted: active = inhibition above about 4.5%; inactive = the rest.
SMILES,MsrA act,m5-HT2A agonist,NPR2 activator,MsrA inh,GC-A act,MsrA conf
Cc1ccc(OCC(=O)N/N=C\c2ccc(-c3cccc(C(=O)O)c3)o2)c(C)c1,-6,1,-10,5.3*,-2,4
Nc1c(C=C2C=CC(=O)C=C2)c(=O)nc2sc(CC(=O)N3CCCC3)nn12,-2,5,-4,4.7*,-4,0
OCCNCCCCSc1ccc(Cl)cc1,-3,-4,0,-1,2,.
Cc1ccccc1SCC(=O)Nc1cc(C(F)(F)F)ccc1N1CCOCC1,6,-7,.,.,.,.
Cc1cc(C(=O)N/N=C/C=C/c2ccc([N+](=O)[O-])cc2)n[nH]1,-12,-3,-6,7.6*,-6,7.9*
O=C(O)c1cccc(-c2ccc(/C=N/Nc3nn[nH]n3)o2)c1,-12,5,-4,5.9*,-1,4.6*
Cc1onc(C(=O)N2CCN(C(c3ccc(Cl)cc3)c3ccc(Cl)cc3)CC2)c1[N+](=O)[O-],.,.,-3,.,-9,.
COc1ccc(NC(=O)c2sc3nc(N4CCCC4)c4c(c3c2N)CC(C)(C)OC4)cc1,-2,-2,10,5.3*,24,3
CC(=O)Oc1cc(C)cc2oc(=O)cc(-c3ccccc3)c12,1,-3,1,9.1*,-8,1
COc1ccc(Oc2c(Cl)cnn(C3c4ccccc4-c4ccccc43)c2=O)cc1,.,.,-6,.,-3,.
N#Cc1c(NCCCO)nc(-c2ccco2)c2c1CCCC2,-15,0,-2,9.5*,-3,7.6*
COc1cc(C(=O)NC2CCN(C)CC2)ccc1Nc1ncc2c(n1)N(C1CCCCC1)CCC(=O)N2C,-6,-2,34,3,29,.
CSc1ccc(/C=C(\C#N)C(=O)NC2CCCCC2)cc1,5,0,-4,-1,3,.
COc1cc([N+](=O)[O-])ccc1NC(=S)NNC(=O)c1ccc2c(c1)OCO2,2,1,-1,4.7*,1,3
COc1ccccc1N1CCN(C2CCCN(C(=O)CCc3ccccn3)C2)CC1 (stereo not given),-1,-9,-1,0,5,.
CC(C)CC(=O)N1CCc2cc(S(=O)(=O)N(C)Cc3ccco3)ccc21,.,.,-5,.,-4,.
CCn1nc(C(=O)OCC(=O)NC(C)C)c2ccccc2c1=O,-2,-3,-1,0,-3,.
CC(=O)c1sc(NC(=O)c2cccnc2Cl)nc1C,-5,-4,0,5.0*,1,3
O=C1CCCc2nc(N3CCCCC3)sc21,-3,2,-6,5.8*,-2,5.2*
O=C(N[C@@H](Cc1ccccc1)C(=O)NCP(=O)(O)OC(Cc1ccccc1)C(=O)O)OCc1ccccc1 (stereo not given in full),.,.,-3,.,2,.
CCOC(=O)C1=C(CC)Nc2ccccc2N/C1=N\S(=O)(=O)c1ccccc1F,-2,-2,4,2,3,.
COc1ccc2nc(Nc3nc4cc5c(cc4s3)OCO5)sc2c1,-7,14,-6,4.8*,-5,3
COc1cc(OC)c(/C=N/NC(=O)c2ccncc2)cc1Br,-4,-1,-3,5.2*,-16,4
O=C1NC(=Nc2ccc(O)cc2)S/C1=C/c1ccco1,-7,-6,-2,4.7*,-3,4.7*
CCc1cccc(N=c2c([N+](=O)[O-])nn(-c3ccc(Cl)cc3)n2O)c1,-3,5,7,5.4*,7,5.3*
SMILES,MsrA act,m5-HT2A agonist,NPR2 activator,MsrA inh,GC-A act,MsrA conf
Cc1cc(C(=O)O)ccc1-n1c(C)cc(/C=C2\SC(=O)NC2=O)c1C,-3,4,0,5.7*,3,3
CCN(CC)CCn1c2c(c(SCC(=O)Nc3nc4ccccc4s3)nc1=O)CCC2,-2,-2,-8,0,5,.
O=C(O)c1cccc(NC2=C(n3nnc4ccccc43)C(=O)c3ccccc3C2=O)c1,0,0,3,32*,-1,28*
C=CCN=C1NC(c2cccc(Cl)c2)C(C(=O)OC)=C(C)N1Cc1cccc(C(F)(F)F)c1 (stereo not given),.,.,-11,0,-16,.
CCN(CC)Cc1c(O)ccc2cc(-c3nc4ccccc4n3C)c(=O)oc12,-1,-2,7,2,12,.
CCOc1cc(/C=N/NC(=O)c2cccs2)cc([N+](=O)[O-])c1O,-6,-3,-9,8.2*,-8,4.9*
Cc1cc(C)nc(N/N=C/c2ccccc2)n1,-5,2,0,.,1,.
CS(=O)(=O)c1ccc2nc(NC(=O)c3ccc(S(=O)(=O)NCC4CCCO4)cc3)sc2c1 (stereo not given),-3,1,3,5.0*,-1,4
COc1ccc(/C=N/Nc2ccc(C(=O)O)cc2)c(OC)c1OC,-6,3,-6,5.8*,-2,5.5*
COC(=O)[C@]12C[C@H](CC(=O)NCc3cccc4ccccc34)C(=O)N(Cc3ccc(Cl)cc3Cl)C1=C[C@H](C(C)(C)C)O[C@@H]2C,.,.,8,.,-3,.
O=C(O)c1ccccc1NS(=O)(=O)c1ccc(NN=Cc2ccccc2F)c([N+](=O)[O-])c1,-7,6,-11,5.3*,-6,3
c1nc2nc3c(c(N4CCCC4)n2n1)CCCC3,.,.,-1,.,5,.
O=C(/C=C/c1ccccc1)/C=C/c1ccccc1,-6,-2,4,4.9*,7,1
CN1c2ccccc2C(O)=C(C(=S)Nc2ccc(Cl)cc2)S1(=O)=O,-11,-2,6,5.4*,2,6.0*
O=C1CCN(Cc2ccco2)C(=S)N1,-3,1,-3,-1,3,.
O=C(CSc1nnc(-c2cccs2)o1)c1ccc2c(c1)OCO2,.,.,1,.,1,.
O=[N+]([O-])c1ccc(N/N=C2\CC3CC=CC23)c([N+](=O)[O-])c1 (stereo not given),-8,6,-1,5.6*,3,4
COc1ccccc1/C=C/C=N/NC(=O)Cc1cccs1,1,-1,-3,5.0*,6,4
Cc1ccc(-c2nnc(NC(=O)COc3ccc(F)cc3Cl)o2)cc1C,.,.,-7,.,-5,.
COc1ccc(/C=N/NC(=S)Nc2ccccc2)cc1,-8,6,1,4.9*,-3,4
O=C(Cn1c(=O)oc2cc(S(=O)(=O)N3CCCC3)ccc21)N1CCN(c2ccccc2)CC1,-2,6,7,0,2,.
Cc1cc(C)nc(N/N=C/c2sccc2C)n1,-7,4,-2,5.3*,-4,4
COc1ccc(/C=C/C(=O)Nc2nc(C)c(C(=O)N(C)C)s2)cc1,-6,2,0,5.4*,4,6.5*
O=C1N=C(N2CCOCC2)S/C1=C\c1ccc(-c2ccccc2Cl)o1,0,1,16,-1,14,.
Cc1ccc2nc(NC(=O)c3ccco3)sc2c1,-5,2,-2,2,2,.
COc1ccc(/C=C/C(=O)NC(=S)NNC(=O)c2cccnc2)cc1OC,-8,2,0,5.6*,-4,5.6*
O=C(NC1CCCCN(Cc2cccc(Cl)c2)C1=O)c1ccc(F)cc1 (stereo not given),.,.,3,.,1,.

# Source: PubChem
